Source: PubChem BioAssay (NCATS)
Records with an inconclusive call do not appear. Activity calls are given as the source filed them. Calls come from the whole dose curve; as a rule, active = well fitted inhibition curve with a large enough effect; inconclusive = small, poorly fitted or top-dose-only effect; inactive = flat fitted curve, though single readings scatter.

Tests used:
Assay in all cases: qHTS profiling for inhibitors of Plasmodium falciparum proliferation (AID 504749); note: nearly all actives have a fitted effect of over 60% in size
Conditions in all cases: P. falciparum in erythrocytes, SYBR Green DNA, 72 h; series mostly up to 28.7 µM
ATS189 = tested on: ATS189
Outline: (§1)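 Readout was DNA-dye fluorescence from lysed cultures, ex 485/em 535 nm. Parasitized red cells had grown 72 h with compound; data scaled between 0.29 uM artemisinin and DMSO wells and corrected using vehicle-only plates.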

C2A = tested on: C2A
Outline: as §1

CP185 = tested on: CP185
Outline: as §1

CP191 = tested on: CP191
Outline: as §1

CP192 = tested on: CP192
Outline: as §1

CP194 = tested on: CP194
Outline: as §1

CP201 = tested on: CP201
Outline: as §1

CP203 = tested on: CP203
Outline: as §1

CP211 = tested on: CP211
Outline: as §1

CP215 = tested on: CP215
Outline: as §1

CP217 = tested on: CP217
Outline: as §1

CP237 = tested on: CP237
Outline: as §1

CP238 = tested on: CP238
Outline: as §1

CP247 = tested on: CP247
Outline: as §1

CP250 = tested on: CP250
Outline: as §1

CP252 = tested on: CP252
Outline: as §1

CP256 = tested on: CP256
Outline: as §1

CP260 = tested on: CP260
Outline: as §1

CP262 = tested on: CP262
Outline: as §1

ATS95 = tested on: ATS95
Outline: as §1

Measured: Potency
Potency is the fitted concentration of half-maximal effect.

CCCCC1=NC2(CCCC2)C(=O)N1Cc1ccc(-c2ccccc2-c2nn[nH]n2)cc1
inactive: ATS189 | C2A | CP185 | CP191 | CP192 | CP194 | CP201 | CP203 | CP211 | CP215 | CP217 | CP237 | CP238 | CP247 | CP250 | CP252 | CP256 | CP260 | CP262

CC1=C(C(=O)OC(C)C)C(c2cccc([N+](=O)[O-])c2)C(C(=O)OC2CN(C(c3ccccc3)c3ccccc3)C2)=C(N)N1 (centres undefined)
active: ATS189 7.08 µM | ATS95 11.2 µM | CP185 10 µM | CP191 7.08 µM | CP192 7.57 µM | CP194 6.75 µM | CP201 7.57 µM | CP203 12 µM | CP211 6.75 µM | CP215 7.57 µM | CP217 6.31 µM | CP237 12.6 µM | CP238 8.91 µM | CP247 10 µM | CP250 8.91 µM | CP252 10 µM | CP256 4.47 µM | CP260 6.31 µM | CP262 12 µM

C#C[C@]1(OC(C)=O)CC[C@H]2[C@@H]3CCC4=C[C@@H](OC(C)=O)CC[C@@H]4[C@H]3CC[C@@]21C
inactive: ATS189 | ATS95 | C2A | CP185 | CP191 | CP194 | CP201 | CP203 | CP211 | CP215 | CP217 | CP237 | CP238 | CP247 | CP250 | CP252 | CP256 | CP260 | CP262

CC(C)(C)CC(C)(C)c1ccc(O)c(Cc2ccc(Cl)cc2Cl)c1
active: ATS189 0.794 µM | ATS95 2 µM | C2A 2.82 µM | CP185 3.16 µM | CP191 1 µM | CP192 3.79 µM | CP211 1.51 µM | CP215 1.69 µM | CP217 2.82 µM | CP237 2.51 µM | CP238 1.41 µM | CP247 3.16 µM | CP250 3.16 µM | CP252 1 µM | CP256 3.55 µM | CP260 2 µM

CC(=O)OCC(=O)[C@@]1(OC(C)=O)[C@@H](C)C[C@H]2[C@@H]3C[C@H](F)C4=CC(=O)C=C[C@]4(C)[C@@]3(F)[C@@H](O)C[C@@]21C
inactive: ATS189 | C2A | CP185 | CP191 | CP192 | CP194 | CP201 | CP203 | CP211 | CP217 | CP238 | CP247 | CP250 | CP252 | CP256 | CP260 | CP262

O=C(Nc1ccc(Oc2ccc(Cl)cc2)c(Cl)c1)c1cc(I)cc(I)c1O
inactive: ATS189 | ATS95 | C2A | CP185 | CP192 | CP194 | CP201 | CP203 | CP211 | CP238 | CP256 | CP262
active: CP217 0.158 µM

CC(=O)N/N=C/c1ccc([N+](=O)[O-])o1
active: CP260 7.94 µM
inactive: ATS189 | CP192 | CP194 | CP201 | CP203 | CP215 | CP238

CC[N+](CC)(CCNC(=O)C(=O)NCC[N+](CC)(CC)Cc1ccccc1Cl)Cc1ccccc1Cl
active: ATS189 2.24 µM | ATS95 2.82 µM | C2A 10 µM | CP185 1.58 µM | CP191 4.47 µM | CP194 2.39 µM | CP201 4.78 µM | CP203 1.35 µM | CP211 1.07 µM | CP215 3.79 µM | CP217 7.94 µM | CP237 3.16 µM | CP238 2.51 µM | CP247 3.55 µM | CP250 2.51 µM | CP252 4.47 µM | CP256 0.398 µM | CP260 1.58 µM | CP262 0.849 µM

Oc1ccc(O)cc1
active: CP203 15.1 µM
inactive: ATS189 | ATS95 | CP185 | CP191 | CP201

CC(O)C(=O)O (centres undefined)
inactive: ATS189 | C2A | CP185 | CP191 | CP192 | CP194 | CP201 | CP203 | CP211 | CP217 | CP237 | CP238 | CP247 | CP250 | CP252 | CP256 | CP260 | CP262

CCOC(=O)COc1ccc2c(C)c(CCN(CC)CC)c(=O)oc2c1Cl
inactive: ATS189 | ATS95 | CP185 | CP192 | CP194 | CP201 | CP203 | CP211 | CP215 | CP217 | CP237 | CP247 | CP250 | CP260 | CP262

Cc1cc(N)c2cc(NC(=O)Nc3ccc4nc(C)cc(N)c4c3)ccc2n1
inactive: CP252
active: ATS189 5.62 µM | ATS95 11.2 µM | C2A 10 µM | CP185 11.2 µM | CP191 0.631 µM | CP192 3.79 µM | CP211 3.79 µM | CP217 8.91 µM | CP237 5.01 µM | CP238 12.6 µM | CP247 12.6 µM | CP250 11.2 µM | CP256 1.78 µM | CP260 5.62 µM | CP262 4.78 µM

CN1CCC(=C2c3ccccc3Sc3ccccc32)CC1
active: ATS189 7.94 µM | ATS95 11.2 µM | C2A 11.2 µM | CP185 8.91 µM | CP194 10.7 µM | CP203 3.79 µM | CP211 13.5 µM | CP215 9.53 µM | CP217 11.2 µM | CP237 8.91 µM | CP238 11.2 µM | CP247 7.94 µM | CP250 11.2 µM | CP252 7.08 µM | CP256 11.2 µM | CP260 8.91 µM

O=C1[C@H]2CCCC[C@H]2C(=O)N1CCCCN1CCN(c2nsc3ccccc23)CC1
inactive: ATS189 | ATS95 | CP185 | CP192 | CP194 | CP201 | CP203 | CP211 | CP215 | CP217 | CP238 | CP247 | CP250 | CP252 | CP256 | CP260 | CP262

COc1cccc(CCc2ccccc2OCC(CN(C)C)OC(=O)CCC(=O)O)c1 (centres undefined)
active: ATS189 5.62 µM | ATS95 5.62 µM | C2A 10 µM | CP185 8.91 µM | CP192 16.9 µM | CP194 4.78 µM | CP203 3.38 µM | CP211 7.57 µM | CP215 8.49 µM | CP217 7.94 µM | CP237 1.12 µM | CP238 7.08 µM | CP247 5.62 µM | CP250 11.2 µM | CP252 8.91 µM | CP256 11.2 µM | CP260 3.55 µM | CP262 12 µM

CC(C)(Oc1ccc(Cl)cc1)C(=O)O
inactive: ATS189 | C2A | CP185 | CP191 | CP192 | CP194 | CP201 | CP203 | CP211 | CP215 | CP217 | CP237 | CP238 | CP247 | CP250 | CP252 | CP256 | CP260 | CP262

CCCCCCCCCCCCCCCC[N+](C)(C)CCN(Cc1ccc(OC)cc1)c1ncccn1
active: CP191 0.794 µM
inactive: ATS189 | CP192 | CP194 | CP201 | CP211 | CP215 | CP252 | CP256

COc1ccc(CN2CCN(C(c3ccc(F)cc3)c3ccc(F)cc3)CC2)c(OC)c1OC
active: ATS189 10 µM | ATS95 12.6 µM | C2A 12.6 µM | CP185 10 µM | CP191 7.94 µM | CP194 15.1 µM | CP201 15.1 µM | CP203 13.5 µM | CP211 16.9 µM | CP217 11.2 µM | CP237 8.91 µM | CP247 10 µM | CP250 8.91 µM | CP252 10 µM | CP260 7.94 µM
